D1 potentiator = Potentiators of Human D1 Dopamine Receptor: qHTS | potentiation, % at 10 µM | HEK293 TREx D1 cells, calcium flux, dopamine EC20 potentiation | 0.036% of 360,000 active | D(1A) dopamine receptor (Homo sapiens), P21728 | AID 504651, 2011; in the data active = potentiation above about 30%
D1 agonist = Allosteric Agonists of the Human D1 Dopamine Receptor: qHTS; D(1A) dopamine receptor (Homo sapiens), P21728; HEK293 T-REx D1 cells, calcium flux, agonist mode; activation, % at 2 µM; 1% of 360,000 active
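Inducible HEK293 T-REx D1 cells, force-coupled to calcium signalling, were plated at 4000 cells/well with tetracycline and held overnight at 30 C. After no-wash calcium dye loading, compound-evoked calcium rise over 180 s flagged agonists.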
TRHR enhancer = qHTS for Small Molecule Agonists and Allosteric Enhancers of Human TRH Receptor: Primary Screen for Enhancers; Thyrotropin-releasing hormone receptor (Homo sapiens), P34981; TRHR cells, fluo-8 calcium fluorescence, EC20 TRH enhancement; enhancement, % at 2 µM; 0.66% of 360,000 active; AID 493056, 2011; in the data active = enhancement above about 30%
Target sequence (P34981 whole entry, looked up): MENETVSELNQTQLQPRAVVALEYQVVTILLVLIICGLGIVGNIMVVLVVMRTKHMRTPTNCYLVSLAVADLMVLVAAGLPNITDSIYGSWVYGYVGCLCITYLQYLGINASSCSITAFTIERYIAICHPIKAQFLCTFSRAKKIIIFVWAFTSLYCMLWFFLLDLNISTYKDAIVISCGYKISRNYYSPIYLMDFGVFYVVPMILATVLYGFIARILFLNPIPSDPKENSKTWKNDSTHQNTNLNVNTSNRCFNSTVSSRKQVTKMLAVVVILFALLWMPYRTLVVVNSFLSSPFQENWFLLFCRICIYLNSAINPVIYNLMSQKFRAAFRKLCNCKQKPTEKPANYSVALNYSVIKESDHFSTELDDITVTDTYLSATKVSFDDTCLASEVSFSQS
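Enhancer read-out: after compound pinning and an initial kinetic agonist-mode read, an EC20 of TRH (10 nM final) was injected and fluo-8 calcium signal (Ex 480/Em 530) followed at 1 s/cycle for 100 cycles in TRHR-expressing cells.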
TRHR agonist = qHTS for Small Molecule Agonists and Allosteric Enhancers of Human TRH Receptor: Primary Screen for Agonists; AID 493084, 2011; TRHR cells, calcium flux fluo-8, FDSS agonist mode; activation, % at 2 µM; 0.18% of 360,000 active
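TRHR-expressing cells, plated overnight in medium with 10% serum, were loaded with fluo-8 calcium dye at room temperature. After a 10 s baseline, library compound was pin-added and calcium release was recorded kinetically (ex 480/em 530) as agonist response.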
D1 antag = Antagonist of Human D 1 Dopamine Receptor: qHTS; HEK293 TREx D1 cells, calcium flux, dopamine EC80; hits give low values; activity change, negative = inhibition, % at 10 µM; 3.2% of 360,000 active; AID 504652, 2011; in the data active = activity change below about -30%
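After overnight tetracycline induction at 30 C, force-coupled D1 HEK293 cells took up a no-wash calcium dye at room temperature. Compounds were added and monitored 180 s, and the response to EC80 dopamine was then recorded.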
Numbers stand for hits; – = inactive; · = not tested or not shown. An excerpt weighted towards active compounds, which were near 4.7% of everything screened. Rule as the data show it, unless noted: active = activation above about 30%; inactive = the rest.

SMILES | D1 potentiator | D1 agonist | TRHR enhancer | TRHR agonist | D1 antag
CC(=O)NC(=S)Nc1ccc(S(=O)(=O)N(C)Cc2ccccc2)cc1 | – | – | – | – | -31.3
Cc1[nH]c2ccccc2c1C(=O)CN1C(=O)C(=O)N(CCC2=CCCCC2)C1=O | – | – | – | – | -31.6
CC(C)CN(C(=O)CSc1nnc(-c2ccco2)o1)c1c(N)n(Cc2ccccc2)c(=O)[nH]c1=O | – | – | – | – | -38
O=C(O)C(c1ccccc1)N1C(=O)/C(=C\c2ccc(O)c(O)c2)SC1=S (stereo not given) | – | – | – | 32 | –
Cc1ccc(NC(=O)Nc2nnc(N(C)Cc3ccccc3)s2)c(C)c1 | – | – | – | – | -40.7
Cc1ccc(CN(Cc2cccn2-c2nnc(N3CCCC3=O)s2)C(=O)Nc2ccccc2Cl)cc1 | – | – | – | – | -68.9
c1ccc(CN2CCN(CCOCCOc3cccc4ccccc34)CC2)cc1 | – | – | – | – | -43
COC(=O)CN1C(=S)N(c2ccc(F)cc2)C(=O)C1CC(=O)Nc1ccc(F)cc1 (stereo not given) | – | – | – | – | -51
COc1cc(OC)c(NC(=O)c2cc(C(C)=O)n3ccccc23)cc1Cl | – | – | – | – | –
COc1cc(OC)c(C2Nc3c(C)cccc3-c3cc(C)nn32)cc1OC (stereo not given) | – | – | 30.9 | – | –
O=C(NCc1ccc(Cl)cc1)C(=O)NCC(c1ccc2c(c1)OCO2)N1CCOCC1 (stereo not given) | – | – | – | – | –
ClC1(Cl)CC1CSc1nc2ccccc2[nH]1 (stereo not given) | – | – | – | – | -34.3
CCc1ccc(NC(=O)C2(c3cccs3)CCOCC2)cc1 | – | – | – | – | ·
Cc1nnc(NC(=O)CSc2nnc(Cc3cccn3C)n2C)s1 | – | – | – | – | -37
COc1ccc(CCNC(=O)C23CN(Cc4ccccc4)CC2C(c2cccc([N+](=O)[O-])c2)=NO3)cc1 (stereo not given) | – | – | – | – | –
CN(C)c1ccc(CNC(=O)c2ccc(NC(=O)c3nsc4ccccc34)cc2)cc1 | – | – | – | – | –
S=C(Nc1ccccc1)N1CCN(C/C=C/c2ccccc2)CC1 | – | – | – | – | –
CC1=C(C(=O)N2CCCCC2)C2(CCC(C)CC2)OC1=O (stereo not given) | – | – | – | – | –
O=C(NCc1ccccc1)c1cc2ccc3cccnc3c2[nH]1 | – | – | 31 | – | –
NNc1nc(Nc2ccccc2)nc(Nc2ccccc2)n1 | – | – | – | – | -30
CC(c1ccccc1)N1C(=O)C2C3C=CC(C4CC34)C2C1=O (stereo not given) | – | – | – | – | –
Cn1c2ccccc2c2cnn(CC(=O)NCCCN3CCN(c4ccccc4F)CC3)c(=O)c21 | – | – | – | – | -63
COc1ccc(Nc2ccc(OC)cc2)cc1 | – | – | – | – | –
OCC1(CCc2ccccc2)CCN(Cc2cc(F)ccc2-n2cccn2)CC1 | – | – | – | – | -31.5
Cc1c(C(=O)N(Cc2cccc(F)c2)C2CCS(=O)(=O)C2)oc2cc(Br)ccc12 (stereo not given) | – | – | – | – | –
SMILES | D1 potentiator | D1 agonist | TRHR enhancer | TRHR agonist | D1 antag
CC1CCN(C(=S)Nc2ccc(SC(F)F)cc2)CC1 | – | – | – | – | -41
CC(CCN1CCN(c2ccccc2)CC1)c1ccccc1 (stereo not given) | – | – | – | – | -54
CCOC(=O)c1cnc2c(C#N)cnn2c1N | – | – | 36 | – | –
CSC1=NC(C(Cl)(Cl)Cl)N=C(c2ccc(C)cc2)N1 (stereo not given) | – | – | – | – | -85
COC(=O)c1cn(CC(=O)N2CCCCCC2)c2ccccc12 | – | – | – | – | –
CN(CC1CCOCC1)C(=O)c1ccc2nc(Cc3cccc(Cl)c3)oc2c1 | – | – | – | – | –
CC(C)n1cnc(S(=O)(=O)N2CCCC(C(=O)NCc3ccccc3Cl)C2)c1 (stereo not given) | – | – | – | – | –
CCOc1ccccc1N(CC(=O)N(C)Cc1ccccc1)S(=O)(=O)c1ccccc1 | – | – | – | – | -37.4
